# Source: PubChem BioAssay AID686921 (National Center for Advancing Translational Sciences (NCATS), 2013)
# Active and inactive are the calls of the source. Calls come from the whole dose curve; as a rule, active = well fitted curve in the direction sought with a large enough effect; inconclusive = small, poorly fitted or top-dose-only effect, or another doubt; inactive = no such curve, though single readings can be large or run the other way.
# Assay: qHTS screen for inhibitors of ELG1-dependent DNA repair in human embryonic kidney (HEK293T) cells expressing luciferase-tagged ELG1: 5FU Viability Assay for probe SAR
# Conditions: HEK293T ELG1-luc, CellTiter-Glo viability, 16 h; series mostly up to 46.1 µM
# Excerpt: Cancer cells divide rapidly compared to normal cells in the body. During cell division, cancer cells need to duplicate their genome by DNA replication. The failure of genome duplication leads to cancer cells' death. Therefore, inhibitors of DNA replication could specifically kill cancer cells. Based on this concept, many chemotherapeutic agents were developed and have been used to treat cancer patients. However, there are a limited number of agents available in the clinical setting, and some of those that do exist have low efficacy and severe side effects. Therefore, if we can find the compounds that effectively block DNA replication either by directly damaging DNA or by inhibiting other cellular mechanisms, the options for cancer treatment will be broadened. With this in mind, we developed a quantitative high-throughput ELG1-luciferase reporter gene assay. Small molecules that specifically block ELG1 function in response to DNA damage can be identified by monitoring the suppression of luciferase activity. Since ELG1 defines a pathway for repairing DNA damage, agents blocking ELG1 function can be used to sensitize cancer cells to chemotherapeutic agents whose mechanism of action involves the induction of DNA damage. Cytotoxicity of the active compounds in the ELG1 qHTS assay (AID 493107) was assessed using the CellTiter-Glo Luminescent Cell Viability Assay kit (Promega, USA). CellTiter-Glo measures the intracellular ATP present in metabolically active cells using Ultra-Glo as the luciferase to detect ATP levels. In brief, the luciferase in the buffer catalyzes the oxidation of luciferin to oxyluciferin and light which is dependent on ATP. […] DMSO and wells with media alone were used as positive and negative controls, respectively. Inactivity to this assay is the desirable outcome. NIH Molecular Libraries Probe Production Network [MLPCN] NIH Chemical Genomics Center [NCGC] MLPCN Grant: R03 MH092164 Assay Provider: Kyungjae Myung, NHGRI, NIH
# ELG1-luc HEK293T cells will be seeded in 1536-well plates at a density of 2,000 cells/well. Approximately 5 hours after plating, compounds will be added to the plate by pin tool transfer and 5-fluorouridine will be added by FRD dispenser (final concentration of 5-fluorouridine =10 µM). 16 hours following the addition of the compounds, cell viability will be measured using CellTiter Glo.
row,Structure (SMILES),outcome
1,Fc1cc(Nc2nc(-c3ccncc3)nc3ccccc23)ccc1-n1cncn1,inactive
2,COc1cc(-c2nc(Nc3ccc(F)c(F)c3)c3ccccc3n2)c(F)cn1,inactive
3,Fc1ccc(Nc2nc(-c3ccncc3Cl)nc3ccccc23)cc1F,inactive
4,COc1nccc(-c2nc(Nc3ccc(F)c(F)c3)c3ccccc3n2)c1Cl,inactive
5,Fc1cc(Nc2nc(-c3ccncc3)nc3ccccc23)ccc1-c1ccc(F)c(F)c1F,inactive
6,Cc1ccc(Nc2nc(-c3ccncc3)nc3ccccc23)cc1F,inactive
7,COc1ccc(-n2c(C)c(C(C)=O)c3cc(O)ccc32)cc1,inactive
8,Fc1cc(Nc2nc(-c3ccncc3)nc3ccccc23)ccc1OC(F)(F)F,inactive
9,Fc1ccccc1-c1ccc(Nc2nc(-c3ccncc3)nc3ccccc23)cc1F,inactive
10,Fc1cc(Nc2nc(-c3ccncc3)nc3ccccc23)ccc1-c1ccnc(C(F)(F)F)c1,inactive
11,Fc1cccc(-c2ccc(Nc3nc(-c4ccncc4)nc4ccccc34)cc2F)c1,inactive
12,COc1ccc(-n2c(C)c(C(C)=O)c3ccccc32)cc1,inactive
13,Fc1ccc(Nc2cc(-c3ccccc3)nc(-c3ccncc3)n2)cc1F,inactive
14,Fc1ccc(Nc2nc(-c3ccnc(C(F)(F)F)c3)nc3ccccc23)cc1F,inactive
15,Fc1cc(Nc2nc(-c3ccncc3)nc3ccccc23)ccc1-c1cncnc1,inactive
16,Fc1cc(Nc2nc(-c3ccncc3)nc3ccccc23)ccc1-c1ccncc1,inactive
17,Fc1ccc(Nc2nc(-c3ccnc(N4CCCCC4)c3)nc3ccccc23)cc1F,inactive
18,Fc1cc(Nc2nc(-c3ccncc3)nc3ccccc23)ccc1-c1ccc2[nH]ncc2c1,inactive
19,Nc1cc(-c2nc(Nc3ccc(F)c(F)c3)c3ccccc3n2)ccn1,inactive
20,CCOC(=O)c1ccc2c(c1)c(C(C)=O)c(C)n2-c1ccc(OC)cc1,inactive
21,CSc1ccccc1-c1ccc(Nc2nc(-c3ccncc3)nc3ccccc23)cc1F,inactive
22,Fc1ccc(-c2ccc(Nc3nc(-c4ccncc4)nc4ccccc34)cc2F)cc1,inactive
23,COc1cc(Nc2nc(-c3ccncc3)nc3ccccc23)ccc1NS(C)(=O)=O,inactive
